From PubChem BioAssay AID1345083 (National Center for Advancing Translational Sciences (NCATS), 2018)
Out of some 94,000 compounds screened, about 6,200 (6.6%) were called active. About 31% were inconclusive and are not listed. What follows is part of a selection rich in actives, with near analogues and random picks from the rest. Values without a mark were called inactive. Calls come from the whole dose curve; as a rule, active = well fitted inhibition curve with a large enough effect; inconclusive = small, poorly fitted or top-dose-only effect; inactive = flat fitted curve, though single readings scatter.

Assay: Cytotoxic Profiling in HEK 293 Cell Line of Diverse Libraries Using Quantitative High-Throughput Screening; note: nearly all actives have a fitted effect of over 60% in size
Settings: HEK 293 viability, ATP luminescence (CellTiter-Glo), 48-72 h; series mostly up to 115 µM; activity change, negative = cytotoxicity: at the top concentration
Method in brief: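 250 HEK 293 cells/well; compound by pintool; incubated 48 or 72 hr at 37 degree Celsius; CellTiter-Glo added, 10 min RT, luminescence imaged.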
% is set by controls: 0 for no effect and ±100 for the full control effect; potency is the fitted concentration of half-maximal effect.

SMILES | activity change, negative = cytotoxicity | outcome | Potency
O=C(NCCc1nc(-c2ccccc2)cs1)C1NCCc2[nH]cnc21 (centres undefined) | 1.73% | – | –
CC1(C)[C@H](Cc2cc(CCO)on2)C[C@@H]1NCC1CC1 | -3.06% [at 230 µM] | – | –
CCOC(=O)[C@H]1[C@@H](O)C(=O)N(Cc2ccccc2)C12CCN([S+](C)(=O)[O-])CC2 | -4.69% | – | –
O=C(c1ccoc1)N1CCC(Oc2ncccc2C(=O)N2CCOCC2)C1 (centres undefined) | 2.21% | – | –
O=C(CCn1ccn2nc3c(c2c1=O)CCCC3)Nc1ccc(F)cc1Cl | -2.23% | – | –
CO[C@H]1C(=O)N(C2CCN(S(=O)(=O)c3c(C)nn(C)c3C)CC2)[C@H]1c1ccncc1 | -4.47% | – | –
COCCn1ccc2cc(C(=O)Nc3ccc4c(c3)C(=O)N3CCC[C@H]3C(=O)N4)ccc21 | 2.52% | – | –
COCCNC(=O)N1CCc2nn(Cc3ccccc3)c(=O)n2CC1 | -1.17% | – | –
CCc1cccc(NC(=O)N2[C@@H]3CC[C@H]2CC(NC(=O)c2ccc(F)cc2)C3)c1 (some centres undefined) | – | – | 39.8 µM (active)
COCCn1c(=O)n([C@H]2CCCN(C(=O)c3cc(C)n(C)n3)C2)c2ncccc21 | 0.0693% | – | –
COc1ccccc1-c1[nH]nc2ncc(C(=O)N3CCN(Cc4ccccc4)CC3)nc12 | – | – | 100 µM (active)
Cc1ccc(C(=O)N2CCC(c3n[nH]c(=O)n3-c3ccccc3)CC2)cc1F | 2.52% | – | –
Cn1ncc2c(C(=O)N3CCN(c4ncccn4)CC3)cc(-c3ccc(C(F)(F)F)cc3)nc21 | – | – | 50.1 µM (active)
Cc1ccc(-c2ccc3nnc(CNC(=O)c4cccnc4)n3n2)cc1C | -0.42% | – | –
CNC(=O)[C@@H]1C[C@@H](n2cc(CN(C)C(=O)Nc3ccc(C)c(C)c3)nn2)CN1 | -17.4% | – | –
O=C(COc1ccc(F)cc1)N1CCC2(CC1)NCCc1c2[nH]c2ccccc12 | – | – | 44.7 µM (active)
COc1ccc(S(=O)(=O)N2CCc3c(C(=O)NCc4ccncc4)cccc32)cc1 | – | – | 35.5 µM (active)
O=C(c1ccc(F)cc1F)N1CCN(c2cc(-c3ccc(Cl)cc3)[nH]n2)CC1 | – | – | 39.8 µM (active)
CCc1nc(-c2c3n(c(=O)n(CC(=O)NC4CCCCC4)c2=O)CCCC3)no1 | 4.44% | – | –
Cc1ccc(-c2cccc(CN3CCCC(NC(=O)c4ccc(Cl)cc4)C3)c2)cc1Cl (centres undefined) | 1.69% | – | –
CN1CCCCCCN(C(=O)Nc2ccccc2)CCC1=O | -17.9% | – | –
CC1(C)[C@H](Cc2cc(CC3CCCCC3)on2)C[C@@H]1NC(=O)C1CCC1 | – | – | 35.5 µM (active)
COc1cccc(C(=O)N2CCC(N3C(=O)c4c(c(C)nn4-c4ccccc4)C3C)C2)c1 (centres undefined) | – | – | 35.5 µM (active)
N#Cc1ccc(CN2CCCC3(COc4ccccc4[S+](=O)([O-])N3)C2)cc1 (centres undefined) | -25.4% | – | –
COc1ccc(CNC(=O)C2CCCCN2Cc2ccc(-c3ccccc3OC)cc2)cc1 (centres undefined) | – | – | 31.6 µM (active)

SMILES | activity change, negative = cytotoxicity | outcome | Potency
O=C(NC[C@H]1O[C@@H](CO)[C@@H](O)[C@H]1N1CCOCC1)Nc1ccc(OC(F)(F)F)cc1 | 4.47% | – | –
Cc1cnc(C(=O)N[C@@H]2CCC[C@@H]2C(=O)Nc2ccc3c(c2)OCCO3)cn1 | – | inactive | –
O=C(NCC1CCOCC1)c1ccc2[nH]ccc2c1 | -0.244% | – | –
COc1ccc(CN2CCC[C@H]2c2nc(-c3ccc(N(C)C)nc3)no2)c(O)c1 | -5.35% [at 172 µM] | – | –
COCc1cccc(C(=O)N2CC[C@@](C)(O)[C@@H](O)C2)n1 | -0.59% | – | –
O=C(Cc1ccc(F)cc1)NC1CCN(c2cc(-c3ccc(Cl)cc3)[nH]n2)CC1 | 1.39% | – | –
O=C(CN1CCCC1=O)NC1CCCc2nc(-c3ccccc3)ncc21 (centres undefined) | 7.55% | – | –
O=C(NC1CC1)c1ccc(CC2CCN(C(=O)C3CCOC3)CC2)cc1 (centres undefined) | -11.7% | – | –
COCCC(=O)N1C[C@@H](COC)[C@H](c2nc(C)no2)C1 | -16.4% | – | –
COCCNC(=O)[C@@H]1C[C@H](Oc2ccccc2)CN1C(=O)c1ccccn1 | -0.692% | – | –
Cn1ncc2c(C(=O)NCc3ccc(F)cc3)cc(-c3cccc(C(F)(F)F)c3)nc21 | – | inactive | –
CN(CCc1ccccn1)[C@@H]1[C@H](O)[C@H](CO)O[C@@H]1CNS(=O)(=O)c1cccs1 | 3.52% | – | –
CCOc1ccccc1NC(=O)Cn1c(=O)n(-c2ccccc2)c(=O)c2c1cc(C)n2C | -1.28% | – | –
COc1ccc(C(=O)N2CCC(n3cc(-c4nc(C)no4)nn3)CC2)c(OC)c1 | -3.26% | – | –
CCCNC(=O)N(C1CCOCC1)C1CCN(S(=O)(=O)c2ccc(F)cc2)CC1 | 14.9% | – | –
CC1=C[C@@H](CN(C)CCc2ccccn2)[C@H](C(C)C)C[C@H]1Cc1nnc(-c2ccccc2F)o1 | – | – | 44.7 µM (active)
COc1cccc(CN2Cc3nc(Nc4cccc(F)c4)ccc3OCC2=O)c1 | – | – | 89.1 µM (active)
COc1ccccc1CN1C(=O)COC[C@@H]1[C@H](O)c1ccc(NC(=O)c2ccc(C#N)cc2)cc1 | – | – | 39.8 µM (active)
CC1=NOC2(CCN(Cc3ccncc3)CC2)C1 | – | inactive [at 172 µM] | –
Cn1ccc(Nc2nccc3c(=O)cc(-c4ccccn4)oc23)n1 | -16.5% [at 172 µM] | – | –
Cc1nn2c(c1-c1ccccc1C(C)C)N(C(=O)c1cnccn1)CCC2 | -10.1% [at 172 µM] | – | –
CN1CCN(C(=O)CC2=C3CCCCC3NC2=O)CC1 (centres undefined) | -0.271% | – | –
CN1CC(=O)N(c2cccnc2)Cc2c1ncnc2N1CCN(c2ccccn2)CC1 | 3.25% | – | –
CC(C)CC(=O)N1CCC(Oc2ccccc2-c2nc(C3CCOCC3)no2)C1 (centres undefined) | -37.7% | – | –
CC(=O)N1CCCC2(C1)CN(C)c1ccc(C(=O)NC3CC3)cc12 (centres undefined) | 4.11% [at 172 µM] | – | –

SMILES | activity change, negative = cytotoxicity | outcome | Potency
C=CCN1CCN(C(=O)C2CCCN(C(=O)c3ccccc3)CCC(=O)NCC2)CC1 (centres undefined) | 4.32% | – | –
CC(=O)N1CCN(c2cc(-c3noc([C@@H]4CCCN4C4CCC4)n3)ccn2)CC1 | -23.6% [at 172 µM] | – | –
COc1ccccc1Nc1ccnc(N2CCC(C(=O)NCc3ccc(C(F)(F)F)cc3)CC2)n1 | – | – | 31.6 µM (active)
CN1C(=O)C(CC(=O)NCc2ccccc2F)Sc2ncccc21 (centres undefined) | 25.8% | – | –
COC(=O)[C@@H]1Cc2ncn(Cc3ccc(OC)cc3)c2CN1S(C)(=O)=O | -6.58% [at 172 µM] | – | –
CC(=O)N1CCC([C@@H]2CN(Cc3cc(F)c(F)cc3F)C[C@H]2CO)CC1 | -4.04% | – | –
COCc1cc(=O)n(CC(=O)Nc2ccc(Cl)cc2)c(N2CCOCC2)n1 | -23.5% | – | –
O=[S+]([O-])(Nc1cccnc1)c1ccc2c(c1)OCCN(Cc1cscn1)C2 | -16.3% [at 172 µM] | – | –
Cc1ccc(C2Cn3nnc(C(=O)N4CCN(C(=O)COc5cccc(C)c5)CC4)c3CO2)cc1 (centres undefined) | 11.9% | – | –
CCN(C(=O)CCC(=O)N1CCc2c(c(-c3nncn3CC)nn2C)C1)c1ccccc1 | -5.93% | – | –
COc1ccc(Cl)cc1S(=O)(=O)N1CCCC(CNC(=O)c2ccco2)C1 (centres undefined) | -23.9% | – | –
CC(=O)N1CCc2ccc(C(=O)N3CCCCCC3)cc21 | -7.22% | – | –
COc1ccc(O[C@H]2COCCN(Cc3nccn3C)C2)cc1 | -11.1% [at 172 µM] | – | –
COc1ccc(NC(=O)N2CCCC(Cc3noc(-c4ccccc4)n3)C2)cc1 (centres undefined) | – | – | 35.5 µM (active)
CC1(COCC2CC2)COc2ccc(C(=O)NCc3cccnc3)cc2N1 (centres undefined) | -25.1% [at 172 µM] | – | –
O=C(NC1CCNC1)C1CCN(c2nc(-c3ccccc3)nc3c2CCC3)CC1 (centres undefined) | – | – | 35.5 µM (active)
CN(C)C[C@@H]1CN(C)C[C@H]1NC(=O)c1ccnnc1 | -2.4% | – | –
COCCCNc1cc(-c2ccsc2)nc2c(C)noc12 | -25.3% [at 172 µM] | – | –
Cc1noc(C)c1[S+](=O)([O-])N1CCn2c(nnc2C2CCCNC2)C1 (centres undefined) | -2.98% | – | –
CN1CC2(CCN(C(=O)c3ccncc3)CC2)CC1C(=O)N1CCOCC1 (centres undefined) | -3.04% | – | –
COCc1nnc2n1CCC(NC(=O)NCCc1ccccc1)CC2 (centres undefined) | -2.98% | – | –
COc1cccc(CC(=O)N[C@@H]2C[C@H](Cn3cc(C4CC4)nn3)[C@@H](O)[C@H]2O)c1 | – | inactive [at 172 µM] | –
NC(=O)c1cccnc1OC1CCN(Cc2cccnc2)CC1 | -1.27% | – | –
Cc1ccc(CN2CCN(c3nc4ccccc4o3)CC2CCO)cc1 (centres undefined) | – | – | 44.7 µM (active)
COc1ccccc1C(=O)N1CCCN(c2nnc3ccccn23)CC1 | -2.9% | – | –

SMILES | activity change, negative = cytotoxicity | outcome | Potency
CCCN1C(=O)[C@H]2CC[C@@H]1CN(C(=O)c1nc(-c3ccccc3)[nH]c1C)C2 | 1.99% | – | –
O=C(O)[C@@H]1CN(C(=O)CCCn2cncn2)C[C@H]1c1ccc2c(c1)OCO2 | 2.24% | – | –
COc1ccc(C(=O)N2CCC([C@@H]3CNC[C@H]3CO)CC2)cc1OC | – | inactive | –
CCN(Cc1ccccc1)C(=O)CC1CCCN(c2cnn(CCOC)c(=O)c2)C1 (centres undefined) | -1.1% | – | –
COc1ccc(Nc2cc3c(nc2-c2ccccc2)nc(C(=O)NCCN(C)C)n3C)cn1 | -23.9% | – | –
CC1=C[C@@H](CNC2CCN(C)CC2)[C@H](C(C)C)C[C@H]1Cc1nc2ccccc2[nH]1 | – | – | 28.2 µM (active)
COc1ccc(N2C(=O)CSC23CCN(C(=O)c2ccc(C)cc2)CC3)cc1 | -82.5% | – | –
O=C1CC2(CCN(C(=O)c3ccccc3)C2)Nc2ccccc2N1 (centres undefined) | -16% | – | –
CC(C)CN1CCOC[C@H](Oc2ccc(S(C)(=O)=O)cc2)C1 | -15.6% [at 172 µM] | – | –
Cc1cc(S(=O)(=O)N2CCCN(C)c3ccccc32)ccc1F | – | – | 79.4 µM (active)
O=C1CCN(C(=O)C2CCN(S(=O)(=O)Cc3ccccc3)CC2)CCCCCCN1 | -1.97% | – | –
CC1=C[C@@H](CNS(=O)(=O)c2cccc(C#N)c2)[C@H](C(C)C)C[C@H]1CC(=O)N(C)Cc1cccnc1 | – | – | 39.8 µM (active)
O=C(NC1CCN(c2cc(C(F)(F)F)ncn2)CC1)c1ccc(F)cc1 | 3.44% | – | –
COCCNC(=O)c1ccc(CC2CCNCC2)cc1 | -45.9% | – | –
CN1C[C@@H](NC(=O)c2ccc(C#N)cc2)C[C@H]1c1nc(-c2ccc(OC(F)(F)F)cc2)no1 | – | – | 22.4 µM (active)
CC(C)(CC(=O)O)CC(=O)N[C@H]1CO[C@H]2[C@@H]1OC[C@@H]2n1nnnc1-c1ccccc1 | -5.18% [at 172 µM] | – | –
N#Cc1cccc(-c2c(C(=O)NCc3ccc(F)cc3)nc3sccn23)c1 | -4.66% [at 172 µM] | – | –
O=C(NCCc1cnccn1)c1coc(COc2cccc(C(F)(F)F)c2)n1 | -2.53% | – | –
COc1ccc(NC(=O)CCC2CCN(S(=O)(=O)c3ccc(C)cc3)CC2)cc1F | -5.83% | – | –
CC(C)C(=O)N1CCC(OC2CCN(Cc3ccccc3)CC2)CC1 | -18.1% | – | –
CCOC(=O)C1=C(C)NC(=O)NC1c1ccccc1 (centres undefined) | -2.03% | – | –
C[C@@H](NC(=O)C1=C[C@@H](NC(=O)CC2(CC(=O)O)CCCC2)[C@@H](O)[C@H](O)C1)C(N)=O | – | inactive [at 172 µM] | –
Oc1ccccc1CN1CCOC[C@H]1c1ncc(-c2ccc(C(F)(F)F)cc2)[nH]1 | – | – | 70.8 µM (active)
CCC(=O)N1Cc2ccccc2CC2(CCCN2C)C1 (centres undefined) | -18.2% [at 172 µM] | – | –
